The panel holds about 83,000 compounds, 20% with a hit somewhere; the sample as a whole holds those more often.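 Note: values are percent growth. 100 is the growth of untreated cells, values between 100 and 0 indicate rising inhibition; between -100 and 0 indicates cell death.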 Values without a mark were called inactive. The source made the active and inactive calls. The calls were made as follows: active = growth percent below 10; inactive = the rest.

The subject of the experiment is CCRF-CEM leukemia. Put plainly: NCI-60 one-dose screen, 48 h (100 = growth as untreated, 0 = no growth, -100 = all killed). The note with it: 10 µM unless noted.
As for `COc1ccc(-c2csc(NC(=O)CN3CCN(c4cc5c(cc4F)c(=O)c(C(=O)O)cn5C4CC4)CC3)n2)cc1`, the growth was 22.2%. In the case of `O=C(O)c1ccc(=O)[nH]n1`, the growth is 112%. Under `COc1ccc(-c2cc(NC(=O)Nc3ccc(O)cc3)no2)cc1` stands 31%; under `CCN(CC)CCCNc1cc(OC)cc2nc3cc(Cl)ccc3nc12`, 19.9%; under `Clc1nc(Cl)c2c3c(sc2n1)CCCC3`, 10.7%. Consider `CNCCCn1c2c(c3ccc([N+](=O)[O-])cc3c1=O)C(=O)c1cc(OC)cnc1-2`, for which the growth is -31.9% (active). As for `C=C1CC2(OC1=O)C(=O)Nc1ccccc12` (centres undefined), the figure is 0.987% (active); as for `CN1CCN(Cc2ccc(NC(=O)c3cncc(C#Cc4c(N)ncc5ccc(C#N)cc45)c3)cc2C(F)(F)F)CC1`, -14.2% (active); as for `O=C1O[C@H]([C@H](O)CO)C(O)=C1O`, 109%. With `COC(=S)SCN(CSC(=S)OC)c1ccc(Cl)cc1`, the growth is 77.7%. `Cc1ccc(/C=C2\Oc3cc(OCC(=O)c4ccc(Cl)cc4)ccc3C2=O)cc1`: the growth is 176%. On to `CCN(C(=O)CN1CCN(c2cc3c(cc2F)c(=O)c(C(=O)O)cn3C2CC2)CC1)c1nc(-c2ccc(OC)cc2)cs1`, for which the growth was 61.2%.

As to `OC(c1cc(-c2ccccc2)nc2ccc(Cl)cc12)C1CCCCN1` (centres undefined), the growth is 64.6%. With `CC#CC#Cc1cccc(=O)o1`, the growth was 11.9%. Take `CNCc1cccc2c1OCCOCCOCCN(C)S(=O)(=O)c1ccc(cc1)-c1cnc(N)c(n1)C(=O)N2`: the growth is -23.6% (active).

Consider `CCCCCCCCCCCCCCCCCCSC1=CC(=O)C(OC)=C(OC)C1=O`, for which the growth is 91.9%. As for `CC1=C(C)C(=O)OC([C@](C)(O)[C@]2(O)CC[C@@]3(O)[C@@H]4C[C@H]5O[C@]56CC=CC(=O)[C@]6(C)[C@H]4CC[C@]23COC(=O)c2ccc(C)o2)C1` (some centres undefined), the figure is 0.17% (active); as for `O=C1C[C@H](Sc2nc(-c3ccc(F)cc3)cc(C(F)(F)F)n2)[C@H]2CO[C@@H]1O2`, 51.1%.

Turning to `C=C1CC[C@@H]2[C@](C)(COC(C)=O)[C@H](OC(C)=O)CC[C@@]2(C)[C@@H]1CC(Nc1ccc(S(=O)(=O)Nc2nc(C)cc(C)n2)cc1)C1=CCOC1=O` (some centres undefined), the growth was 2.96% (active). Under `COc1ccc(S(=O)(=O)NCCNc2nccc(-c3c(-c4cccc([N+](=O)[O-])c4)nc4sccn34)n2)cc1` stands 75.2%. Under `O=C(Nc1ccc(Nc2cc(Nc3ccccc3)ncn2)cc1)Nc1cc(C(F)(F)F)ccc1F` stands 71.7%. Consider `COc1ccc(/C=C/C(=O)c2c(O)c(C)c(O)c3c2OC2=CC(O)=C(C(C)=O)C(=O)[C@]23C)cc1`, for which the growth is -29.9% (active). Under `C=C(C[n+]1ccccc1)[C@@H]1CC[C@]2(C(=O)OC)CC[C@]3(C)[C@H](CC[C@@H]4[C@@]5(C)CC[C@H](O)C(C)(C)[C@@H]5CC[C@]43C)[C@@H]12` stands 99%; under `CCCCCCCCCCCCNC(=O)[C@H]1CSC(c2ccc(OC)c(F)c2)N1` (some centres undefined), -42.5% (active); under `COc1ccccc1N1CCN(CCn2c(=O)c3c(c4ccccc4n3C)n(C)c2=O)CC1`, 102%.

In the case of `CC(C)[C@H]1COC(=O)N1[C@@H]1C(=O)N([C@@H](CCC(=O)N2CCN(C3CCCC3)CC2)C(=O)N[C@@H]2CCCc3ccccc32)[C@@H]1/C=C/c1cccc(Br)c1`, the growth was 32.8%. Turning to `Cc1nc2nc(N)nc(N)c2nc1C`, the growth is 98.5%. As for `COc1cnc2c(c1)C(=O)c1c-2n(CCCBr)c(=O)c2cc([N+](=O)[O-])ccc12`, the figure is 8.19% (active); as for `COc1ccc(-n2cc(-c3ccccc3)c3c(SCC(=O)N/N=C/c4ccc([N+](=O)[O-])cc4)ncnc32)cc1`, 104%; as for `O=C(O)c1cn(C2CC2)c2cc(N3CCN(Cc4nc5c(cnn5-c5ccc([N+](=O)[O-])cc5)c(=O)[nH]4)CC3)c(F)cc2c1=O`, 99%.

On to `CCOC(=O)c1cnc2ccc(OC)cc2c1Nc1cccc(S(=O)(=O)NC)c1`, for which the growth is 93%. As for `CCN(CC)CCCC(C)NCCCNc1cccc2cccnc12` (centres undefined), the figure is 96.9%; as for `COc1ccc(C/C(C)=C(\c2ccc(Cl)cc2)c2ccc(OCCN3CCCCCC3)cc2)cc1`, 61.6%. As for `C=C1C(=O)O[C@H]2[C@H]1CC/C(Cn1cc(Cn3ccc4cc(Cl)ccc43)nn1)=C\CC[C@@]1(C)O[C@@H]21`, the figure is -27.1% (active).

These data come from PubChem BioAssay (NCI).
